# Measurements: PubChem BioAssay AID1159580 (chemical genetic matrix, 2015)
# The campaign covered roughly 5,500 compounds. About 2,000 (36%) were called active. Inconclusive results (about 18%) are left out. The list shows a part of the results. A number with no mark means an inactive call. No stated cut-off is given here; in the data, active means normalized growth mostly below about 0.91 (no sharp cut-off); inconclusive means no clear call, values can overlap the other calls; inactive means mostly above about 0.92.
# Assay: chemical genetic growth profiling, strain panel (AID 1159580);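 further: tested at 20 µM; growth read once vehicle control cultures reached saturation at 30 °C; 1 = growth at the plate median or of vehicle wells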
# Details: growth OD
smiles,measurement,setting,value
C=CC(C1=CC(=O)C(OC)=CC1=O)c1ccc(OC)cc1 (configuration not stated),normalized growth,"S. cerevisiae deletion strains, locus YJR066W, strain TOR1, stronger effect = lower value",0.94
same,normalized growth,"S. cerevisiae deletion strains, locus YJR075W, strain HOC1, stronger effect = lower value",0.859 (active)
same,normalized growth,"S. cerevisiae deletion strains, locus YKL009W, strain mrt4, stronger effect = lower value",0.944
same,normalized growth,"S. cerevisiae deletion strains, locus YKL068W, stronger effect = lower value",0.976
same,normalized growth,"S. cerevisiae deletion strains, locus YKL085W, strain MDH1 (second series), stronger effect = lower value",0.966
same,normalized growth,"S. cerevisiae deletion strains, locus YKL085W, strain MDH1, stronger effect = lower value",0.966
same,normalized growth,"S. cerevisiae deletion strains, locus YKL160W, strain elf1, stronger effect = lower value",0.741 (active)
same,normalized growth,"S. cerevisiae deletion strains, locus YKL190W, strain CNB1, stronger effect = lower value",0.947
same,normalized growth,"S. cerevisiae deletion strains, locus YKR001C, strain vps1, stronger effect = lower value",0.814 (active)
same,normalized growth,"S. cerevisiae deletion strains, locus YKR026C, strain gcn3, stronger effect = lower value",0.967
same,normalized growth,"S. cerevisiae deletion strains, locus YKR091W, strain srl3, stronger effect = lower value",0.998
same,normalized growth,"S. cerevisiae deletion strains, locus YLL001W, strain dnm1, stronger effect = lower value",0.907
same,normalized growth,"S. cerevisiae deletion strains, locus YLL026W, stronger effect = lower value",0.839 (active)
same,normalized growth,"S. cerevisiae deletion strains, locus YLL041C, strain sdh2, stronger effect = lower value",0.955
same,normalized growth,"S. cerevisiae deletion strains, locus YLR027C, strain aat2, stronger effect = lower value",0.759 (active)
same,normalized growth,"S. cerevisiae deletion strains, locus YLR039C, strain RIC1, stronger effect = lower value",0.819
same,normalized growth,"S. cerevisiae deletion strains, locus YLR058C, strain SHM2, stronger effect = lower value",0.952
same,normalized growth,"S. cerevisiae deletion strains, locus YLR102C, strain apc9, stronger effect = lower value",0.945
same,normalized growth,"S. cerevisiae deletion strains, locus YLR113W, strain HOG1, stronger effect = lower value",0.958
same,normalized growth,"S. cerevisiae deletion strains, locus YLR221C, strain rsa3, stronger effect = lower value",0.701 (active)
same,normalized growth,"S. cerevisiae deletion strains, locus YLR258W, strain gsy2, stronger effect = lower value",0.849 (active)
same,normalized growth,"S. cerevisiae deletion strains, locus YLR262C, strain YPT6 (second series), stronger effect = lower value",0.39 (active)
same,normalized growth,"S. cerevisiae deletion strains, locus YLR262C, strain YPT6, stronger effect = lower value",0.71
same,normalized growth,"S. cerevisiae deletion strains, locus YLR268W, strain sec22, stronger effect = lower value",0.87 (active)
same,normalized growth,"S. cerevisiae deletion strains, locus YLR320W, strain mms22, stronger effect = lower value",0.276 (active)
same,normalized growth,"S. cerevisiae deletion strains, locus YLR330W, strain CHS5, stronger effect = lower value",0.968
same,normalized growth,"S. cerevisiae deletion strains, locus YLR342W, strain FKS1 (second series), stronger effect = lower value",0.674 (active)
same,normalized growth,"S. cerevisiae deletion strains, locus YLR342W, strain FKS1, stronger effect = lower value",0.914
same,normalized growth,"S. cerevisiae deletion strains, locus YLR357W, strain rsc2, stronger effect = lower value",1.07
same,normalized growth,"S. cerevisiae deletion strains, locus YLR370C, strain arc18, stronger effect = lower value",0.864 (active)
same,normalized growth,"S. cerevisiae deletion strains, locus YLR371W, strain rom2, stronger effect = lower value",0.941
same,normalized growth,"S. cerevisiae deletion strains, locus YLR384C, strain iki3, stronger effect = lower value",0.974
same,normalized growth,"S. cerevisiae deletion strains, locus YLR418C, strain cdc73, stronger effect = lower value",0.783 (active)
same,normalized growth,"S. cerevisiae deletion strains, locus YML016C, strain PPZ1, stronger effect = lower value",0.973
same,normalized growth,"S. cerevisiae deletion strains, locus YML032C, strain rad52, stronger effect = lower value",0.855 (active)
same,normalized growth,"S. cerevisiae deletion strains, locus YML120C, strain ndi1, stronger effect = lower value",0.911 (active)
same,normalized growth,"S. cerevisiae deletion strains, locus YML124C, strain tub3, stronger effect = lower value",0.949
same,normalized growth,"S. cerevisiae deletion strains, locus YMR058W, strain fet3, stronger effect = lower value",0.84 (active)
same,normalized growth,"S. cerevisiae deletion strains, locus YMR078C, strain ctf18, stronger effect = lower value",0.914
same,normalized growth,"S. cerevisiae deletion strains, locus YMR125W, strain sto1, stronger effect = lower value",0.779 (active)
same,normalized growth,"S. cerevisiae deletion strains, locus YMR129W, stronger effect = lower value",1
same,normalized growth,"S. cerevisiae deletion strains, locus YMR205C, strain PFK2, stronger effect = lower value",0.715 (active)
same,normalized growth,"S. cerevisiae deletion strains, locus YMR223W, strain ubp8, stronger effect = lower value",0.851 (active)
same,normalized growth,"S. cerevisiae deletion strains, locus YMR263W, strain SAP30, stronger effect = lower value",0.946
same,normalized growth,"S. cerevisiae deletion strains, locus YMR307W, strain GAS1, stronger effect = lower value",0.793
same,normalized growth,"S. cerevisiae deletion strains, locus YNL067W, strain RPL9B, stronger effect = lower value",0.947
same,normalized growth,"S. cerevisiae deletion strains, locus YNL071W, strain lat1, stronger effect = lower value",0.15 (active)
same,normalized growth,"S. cerevisiae deletion strains, locus YNL128W, strain TEP1, stronger effect = lower value",0.942
same,normalized growth,"S. cerevisiae deletion strains, locus YNL153C, strain GIM3, stronger effect = lower value",0.983
same,normalized growth,"S. cerevisiae deletion strains, locus YNL183C, strain NPR1, stronger effect = lower value",0.972
same,normalized growth,"S. cerevisiae deletion strains, locus YNL209W, strain ssb2, stronger effect = lower value",0.939
same,normalized growth,"S. cerevisiae deletion strains, locus YNL233W, strain BNI4, stronger effect = lower value",0.862 (active)
same,normalized growth,"S. cerevisiae deletion strains, locus YNL248C, strain rpa49, stronger effect = lower value",0.727 (active)
same,normalized growth,"S. cerevisiae deletion strains, locus YNL250W, strain rad50, stronger effect = lower value",0.944
same,normalized growth,"S. cerevisiae deletion strains, locus YNL271C, strain bni1, stronger effect = lower value",0.957
same,normalized growth,"S. cerevisiae deletion strains, locus YNL298W, strain CLA4, stronger effect = lower value",0.928
same,normalized growth,"S. cerevisiae deletion strains, locus YNL307C, strain MCK1, stronger effect = lower value",0.412 (active)
same,normalized growth,"S. cerevisiae deletion strains, locus YNL322C, strain KRE1 (second series), stronger effect = lower value",0.996
same,normalized growth,"S. cerevisiae deletion strains, locus YNL322C, strain KRE1, stronger effect = lower value",0.966
same,normalized growth,"S. cerevisiae deletion strains, locus YNR049C, strain mso1, stronger effect = lower value",0.962
same,normalized growth,"S. cerevisiae deletion strains, locus YNR052C, strain pop2, stronger effect = lower value",0.901 (active)
same,normalized growth,"S. cerevisiae deletion strains, locus YOL006C, strain TOP1, stronger effect = lower value",0.669
same,normalized growth,"S. cerevisiae deletion strains, locus YOL012C, strain htz1",0.791
same,normalized growth,"S. cerevisiae deletion strains, locus YOL147C, strain pex11, stronger effect = lower value",0.903 (active)
same,normalized growth,"S. cerevisiae deletion strains, locus YOR001W, strain rrp6, stronger effect = lower value",0.844 (active)
same,normalized growth,"S. cerevisiae deletion strains, locus YOR061W, strain CKA2, stronger effect = lower value",0.962
same,normalized growth,"S. cerevisiae deletion strains, locus YOR069W, strain VPS5, stronger effect = lower value",0.962
same,normalized growth,"S. cerevisiae deletion strains, locus YOR070C, strain gyp1, stronger effect = lower value",0.817 (active)
same,normalized growth,"S. cerevisiae deletion strains, locus YOR080W, strain dia2, stronger effect = lower value",1
same,normalized growth,"S. cerevisiae deletion strains, locus YOR083W, strain WHI5, stronger effect = lower value",0.788 (active)
same,normalized growth,"S. cerevisiae deletion strains, locus YOR106W, strain vam3, stronger effect = lower value",0.642 (active)
same,normalized growth,"S. cerevisiae deletion strains, locus YOR136W, strain idh2, stronger effect = lower value",0.919 (active)
same,normalized growth,"S. cerevisiae deletion strains, locus YOR144C, strain elg1, stronger effect = lower value",0.956
same,normalized growth,"S. cerevisiae deletion strains, locus YOR184W, strain ser1, stronger effect = lower value",0.738 (active)
same,normalized growth,"S. cerevisiae deletion strains, locus YOR231W, strain MKK1, stronger effect = lower value",1.03
same,normalized growth,"S. cerevisiae deletion strains, locus YOR265W, strain rbl2, stronger effect = lower value",0.945
same,normalized growth,"S. cerevisiae deletion strains, locus YOR270C, strain vph1, stronger effect = lower value",0.416 (active)
same,normalized growth,"S. cerevisiae deletion strains, locus YOR290C, strain snf2, stronger effect = lower value",0.851 (active)
same,normalized growth,"S. cerevisiae deletion strains, locus YOR316C, strain cot1, stronger effect = lower value",0.947
same,normalized growth,"S. cerevisiae deletion strains, locus YPL051W, strain arl3, stronger effect = lower value",0.657 (active)
same,normalized growth,"S. cerevisiae deletion strains, locus YPL055C, strain LGE1, stronger effect = lower value",0.869
same,normalized growth,"S. cerevisiae deletion strains, locus YPL078C, strain atp4, stronger effect = lower value",0.802 (active)
same,normalized growth,"S. cerevisiae deletion strains, locus YPL106C, strain sse1, stronger effect = lower value",1.03
same,normalized growth,"S. cerevisiae deletion strains, locus YPL240C, strain hsp82, stronger effect = lower value",0.851 (active)
same,normalized growth,"S. cerevisiae deletion strains, locus YPL241C, strain CIN2, stronger effect = lower value",0.982
same,normalized growth,"S. cerevisiae deletion strains, locus YPL256C, strain CLN2, stronger effect = lower value",1.08
same,normalized growth,"S. cerevisiae deletion strains, locus YPR119W, strain clb2, stronger effect = lower value",0.944
same,normalized growth,"S. cerevisiae deletion strains, locus YPR141C, strain kar3, stronger effect = lower value",0.963
same,normalized growth,"S. cerevisiae deletion strains, locus YPR163C, strain tif3, stronger effect = lower value",0.8 (active)
same,normalized growth,"S. cerevisiae deletion strains, locus YPR167C, strain met16, stronger effect = lower value",0.95
same,normalized growth,"S. cerevisiae deletion strains, strain wtn01, stronger effect = lower value",0.877 (active)
same,normalized growth,"S. cerevisiae strains, strain wild type, stronger effect = lower value",0.886 (active)
